Source: article PMC4336329 (PLoS ONE, 2015)
In all, about 310,000 compounds went through this assay and about 14,000 (4.5%) showed an effect of 50% or more. The effect is printed as a negative number. Many of the other results were omitted from the sample, so strong results are more common in it than they were.

Biological target: human ether-à-go-go-related gene (hERG) potassium channel (human, UniProt Q12809)
Test: primary screen, population patch clamp on CHO cells stably expressing hERG; higher = less effect of the substance
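Further: peak tail current of the secondary pulse compared with the same well before compound.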

Sequence of human ether-à-go-go-related gene (hERG) potassium channel (Q12809 whole entry, looked up): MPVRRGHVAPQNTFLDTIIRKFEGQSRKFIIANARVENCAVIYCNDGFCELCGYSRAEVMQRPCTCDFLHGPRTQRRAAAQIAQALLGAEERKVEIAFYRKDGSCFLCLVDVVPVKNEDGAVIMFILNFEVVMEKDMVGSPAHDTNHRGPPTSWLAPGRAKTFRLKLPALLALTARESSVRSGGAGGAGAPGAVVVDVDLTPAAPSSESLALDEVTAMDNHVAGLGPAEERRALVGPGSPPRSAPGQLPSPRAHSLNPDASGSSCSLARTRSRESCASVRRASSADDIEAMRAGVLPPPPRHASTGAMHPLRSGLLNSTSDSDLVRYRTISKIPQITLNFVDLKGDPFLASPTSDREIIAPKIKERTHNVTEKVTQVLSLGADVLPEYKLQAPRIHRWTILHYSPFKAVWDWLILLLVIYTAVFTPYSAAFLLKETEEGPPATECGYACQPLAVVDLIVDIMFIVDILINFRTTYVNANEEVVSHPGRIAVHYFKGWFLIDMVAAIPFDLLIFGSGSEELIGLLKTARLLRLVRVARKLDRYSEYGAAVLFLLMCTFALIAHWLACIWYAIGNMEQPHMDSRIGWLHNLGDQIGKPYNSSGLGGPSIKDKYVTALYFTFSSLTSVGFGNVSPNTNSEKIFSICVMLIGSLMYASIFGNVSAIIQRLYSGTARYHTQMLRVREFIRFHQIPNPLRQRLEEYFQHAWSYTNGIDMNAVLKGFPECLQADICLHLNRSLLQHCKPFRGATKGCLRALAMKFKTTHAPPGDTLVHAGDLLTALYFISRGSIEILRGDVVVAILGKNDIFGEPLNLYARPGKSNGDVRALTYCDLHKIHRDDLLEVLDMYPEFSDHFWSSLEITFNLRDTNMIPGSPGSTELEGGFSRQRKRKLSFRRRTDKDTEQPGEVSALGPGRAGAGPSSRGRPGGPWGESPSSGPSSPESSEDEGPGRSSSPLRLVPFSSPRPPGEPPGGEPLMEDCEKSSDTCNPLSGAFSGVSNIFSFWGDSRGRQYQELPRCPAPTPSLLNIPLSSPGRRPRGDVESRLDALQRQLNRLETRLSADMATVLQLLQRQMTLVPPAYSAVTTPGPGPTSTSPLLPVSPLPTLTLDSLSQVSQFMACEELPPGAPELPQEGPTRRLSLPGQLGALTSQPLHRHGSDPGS

SMILES	hERG current change (%, negative = inhibition) at 10uM [%]
O=C(O)CCc1nc2ccccc2c(=O)[nH]1	38.7
Cn1c(=O)n(Cc2ccccc2)c(=O)c2c1nc1n2CCCN1CCc1ccccc1	-26
COC(=O)C1=C(c2ccc(OC)c(OC)c2)C[C@@H]2CC[C@H]1N2C(=O)NCCO	15.5
CCCCNC(=O)CSc1nc2ccccc2n1S(=O)(=O)c1ccc(Br)cc1	-0.913
Cc1cc(-n2c(=O)c(C#N)cc3c(=O)n4ccccc4nc32)no1	-17
Cc1cccc(N2CCN(Cc3nc(-c4ccc(F)cc4F)oc3C)CC2)n1	-41.3
Cc1ccc(Cl)cc1N1CCN(Cc2cc3c(cc2O)CCC3)CC1	4.92
COc1ccc(Cl)cc1NC(=O)CCN1CCN(c2ccccc2C)CC1	6.79
O=C(Nc1ccc(Cl)cc1)C1=Cc2ccccc2OC1	-9.34
Cc1cc(-c2nn(-c3ccccc3F)cc2CNCCc2cnc[nH]2)c(C)s1	-53.6
NNc1nc(-c2ccccc2Cl)nc2ccccc12	11.1
Cc1c(C(C)(C)O)[nH]c2ccc(C#N)cc12	26.4
CCOC(=O)c1c(C)oc2c1cc(NS(=O)(=O)c1ccc(C(=O)O)cc1)c1ccccc12	-60.7
Nc1nnc(/C=C/c2ccccc2Cl)s1	12.1
Cc1cc(NC(=O)COc2ccccc2C)ccc1NC(=O)c1cccs1	0.541
Cn1c(SCc2c(Cl)cccc2Cl)nnc1-c1ccc2nonc2c1	-55.1
CCCOC1CCCN(C(=O)c2ccc3oc(C(C)C)nc3c2)C1 (stereo not drawn)	3.64
CCN(CC)C(=O)CSc1nnnn1-c1ccc(F)c(Cl)c1	-3.28
Cn1ccc(C(=O)NC(=S)N2CCSCC2)n1	9.2

SMILES	hERG current change (%, negative = inhibition) at 10uM [%]
C=CCOc1ccc(CN(C)CC(O)COc2cccc3ccccc23)cc1 (stereo not drawn)	-23.2
COc1ccc(CCn2c(=N)c(C(=O)NCCN3CCOCC3)cc3c(=O)n4ccccc4nc32)cc1OC	-32.5
COc1ccc(NS(=O)(=O)c2cccc(C(=O)NNC(=O)c3ccc(O)c(Cl)c3)c2)cc1	-0.207
Cc1ccc(NC(=O)NCCN2CCCCC2)cc1	-11
CCOc1ccc(C(=O)NCC(=O)Nc2ccncc2)cc1OCC	4.58
COc1ccccc1CNS(=O)(=O)c1cc(C)ccc1OC	9.32
CC12CCC(=O)N1C(C(=O)Nc1cccc3ccccc13)CS2 (stereo not drawn)	4.6
O=c1cc(CSc2nnc(COc3cccc4ccccc34)o2)c2ccccc2[nH]1	22.2
Cc1ccccc1C(=O)NC1CCN(Cc2nnnn2C2CCCC2)CC1	3.85
CN(C(=O)COC(=O)C1CCN(S(=O)(=O)c2cccs2)CC1)c1ccccc1	-14.1
O=C(O)c1ccccc1-n1c2ccccc2c2ccccc21	19
CCn1nc(C)c(CNCc2cn[nH]c2-c2cc3ccccc3o2)c1C	-19
CC1CCN(C(=O)CN2C(=O)C(=O)N(C)C2=O)c2ccccc2S1 (stereo not drawn)	5.74
COc1ccc(N=Cc2c(O)n(Cc3ccccc3)c(=S)[nH]c2=O)c(OC)c1	-1.29
Cn1c(=O)c2c(nc(CN3CCN(C(=O)c4ccco4)CC3)n2CCCO)n(C)c1=O	-27.6
COc1ccc(OCc2nn3c(-c4ccco4)nnc3s2)cc1	-36.6
CCOC(=O)c1c(NC(=O)COC(=O)c2ccccn2)sc(C(=O)N(C)C)c1C	4.44
CC1CCCC(C)N1CCCNC(=O)Cn1ncc2c3ccccc3n(C)c2c1=O (stereo not drawn)	-36.9
COc1ccc(Cl)cc1NC(=O)CN(C)C(=O)CCCNC(=O)c1ccc(Cl)cc1	-55.4

SMILES	hERG current change (%, negative = inhibition) at 10uM [%]
CCOC(=O)c1c(NC(=O)COC(=O)Cc2n[nH]c(=O)c3ccccc23)sc(C(=O)N(C)C)c1C	-2.24
CC1(C)OC2CC3C4CC(F)C5=CC(=O)C=CC5(C)C4(F)C(O)CC3(C)C2(C(=O)CO)O1 (stereo not drawn)	-7.01
CC(C)OC(=O)c1cc(NC(=O)C2C3C=CC(O3)C2C(=O)O)cc(C(=O)OC(C)C)c1 (stereo not drawn)	-1.28
COc1ccc(Cl)cc1NC(=S)Nc1cccc(C)c1	10.3
COC(=O)c1ccc(NS(=O)(=O)c2ccc(-c3cc(C)no3)s2)cc1	10.5
O=C(CN(C1CCCCC1)S(=O)(=O)c1ccc(F)cc1)NCc1ccncc1	-41.9
CCCCn1c(=O)c(C(=O)NCc2ccncc2)c(O)c2ccccc21	-44
Cc1ccc(C(=O)Nc2ccc3c4c(cccc24)CC3)cc1[N+](=O)[O-]	-1.54
CCOC(=O)c1c(NC(=O)COC(=O)Cn2cnc3ccccc32)sc2c1CCC(C)C2 (stereo not drawn)	-3.78
COc1cccc(-c2cc(CC3(O)CCN(CCCc4ccccc4)CC3)on2)c1	-89.1
CCC(Sc1nc2cc(OC)c(OC)cc2c(=O)n1Cc1ccco1)C(=O)NCCOC (stereo not drawn)	-28.2
COc1cccc(CC2(CO)CCCN(Cc3ccc4c(c3)OCCO4)C2)c1 (stereo not drawn)	-58.5
Cn1c2ccccc2c(=O)c2c(=O)n(C3CCCCC3)c(-c3ccco3)nc21	-53.9
Cc1ccc(CN2CCN(Cc3cnc(N(C)C)s3)CC2CCO)o1 (stereo not drawn)	6.05
Cc1ccc2cc(CNCCc3ccccc3C)c(=O)[nH]c2c1	-69.7
Cc1ccccc1CN1CCC(CNC(=O)C2CCCN(c3ncnc4c3nc3n4CCCCC3)C2)CC1 (stereo not drawn)	-7.3
Cc1nccn1Cc1ccccc1	25.1
CCN1CCN(c2ccc(S(=O)(=O)N3CCOCC3)cc2NC(=O)CCC(C)C)CC1	-26.3
Cc1ccccc1OCC(O)Cn1c(=N)n(CCN2CCOCC2)c2ccccc21.Cl (stereo not drawn)	-61.5
